# Laboratory results from the supplement of paper PMC3898565.
# ± gives the uncertainty stated by the source.
# Test system: U87
# Assay: cell viability relative to vehicle control; higher = less growth inhibition (less active)
# Conditions: 10 µM; 72 h
# 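Also: viable cell number estimated from Alamar Blue fluorescence read at 560/90, part of a single-dose primary screen of an FDA-approved drug library.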
row,SMILES,cell viability
1,C[C@H]1C[C@H]2[C@@H]3CCC4=CC(=O)C=C[C@]4(C)[C@@]3(Cl)[C@@H](O)C[C@]2(C)[C@@]1(O)C(=O)CO [Beclomethasone],106 ± 1.5%
2,CC(C)(C#N)c1cc(Cn2cncn2)cc(C(C)(C)C#N)c1,109 ± 1.3%
3,CC(C)(C)NCC(O)c1ccc(O)c(CO)c1 (centres undefined),98.8 ± 8.3%
4,CC(=O)OCC(=O)NCCCOc1cccc(CN2CCCCC2)c1,102 ± 1.4%
5,CNS(=O)(=O)Cc1ccc2[nH]cc(CCN(C)C)c2c1,101 ± 1.5%
6,Cc1sc(N)c(C(=O)c2cccc(C(F)(F)F)c2)c1C,109 ± 1.8%
7,CCOC(=O)[C@H](CCc1ccccc1)N[C@@H](C)C(=O)N1[C@H](C(=O)O)C[C@@H]2CCC[C@@H]21,101 ± 1.5%
8,CN1CCc2cc(Cl)c(O)cc2[C@@H](c2ccccc2)C1,97.5 ± 6.3%
9,CN1C2CCCC1CC(NC(=O)c1nn(C)c3ccccc13)C2 (centres undefined),108 ± 0.83%
10,CC(C)NCC(O)c1ccc(NS(C)(=O)=O)cc1 (centres undefined) [Sotalol],101.7 ± 0.99%
11,CO[C@H]1O[C@@H]2O[C@@]3(C)CC[C@H]4[C@H](C)CC[C@@H]([C@H]1C)[C@@]24OO3,107 ± 2.1%
12,C[C@]12CC[C@@H]3c4ccc(O)cc4CC[C@H]3[C@@H]1CC[C@@H]2O,97.2 ± 2.4%
13,CC(C)c1ccc2c(c1)c(SC(C)(C)C)c(CC(C)(C)C(=O)O)n2Cc1ccc(Cl)cc1,99 ± 1.3%
14,NC(=O)OCC(COC(N)=O)c1ccccc1 [Felbamate],105.7 ± 1%
15,CC(C(O)c1ccc(O)cc1)N1CCC(Cc2ccccc2)CC1 (centres undefined) [Ifenprodil],99.5 ± 1.3%
16,CC(N/C(=N\C#N)Nc1ccncc1)C(C)(C)C (centres undefined) [Pinacidil monohydrate],105 ± 1.1%
17,COc1ccc(-c2oc3c(CC=C(C)C)c(O[C@@H]4O[C@H](CO)[C@@H](O)[C@H](O)[C@H]4O)cc(O)c3c(=O)c2O[C@@H]2O[C@@H](C)[C@H](O)[C@@H](O)[C@H]2O)cc1,105 ± 1.9%
18,O=c1[nH]c(=O)n(C2CCCO2)cc1F (centres undefined),96.728 ± 0.044%
19,O=C1c2cccc3c2[C@H](CCC3)CN1[C@@H]1CN2CCC1CC2,84.3 ± 1.7%
20,C[C@H]1COc2c(N3CCN(C)CC3)c(F)cc3c(=O)c(C(=O)O)cn1c23,102.8 ± 0.96%

row,SMILES,cell viability
1,CC(C)Oc1ccc2c(=O)c(-c3ccccc3)coc2c1,101 ± 2.6%
2,CN[C@H]1CC[C@@H](c2ccc(Cl)c(Cl)c2)c2ccccc21 [Sertraline],34.2 ± 3.8%
3,CCc1ccc(CCOc2ccc(CC3SC(=O)NC3=O)cc2)nc1 (centres undefined),105 ± 3.6%
4,CN(C)CCOC(c1ccccc1)c1ccccc1 [Diphenhydramine],103 ± 1.1%
5,CN1CCC(=C2c3ccccc3CCc3sccc32)CC1 [Pizotyline],94.7 ± 13%
6,CC1=C(C(=O)O)N2C(=O)[C@@H](NC(=O)[C@H](N)c3ccccc3)[C@H]2SC1 [Cephalexin monohydrate],100 ± 1.7%
7,O=C(CCCN1CC=C(n2c(=O)[nH]c3ccccc32)CC1)c1ccc(F)cc1,106 ± 1.7%
8,Cc1nc2ccccn2c(=O)c1CCN1CCC(C(=O)c2ccc(F)cc2)CC1,97.4 ± 1.5%
9,O=C1CC2(CCCC2)CC(=O)N1CCNCC1COc2ccccc2O1 (centres undefined),110.4 ± 0.75%
10,C=C1/C(=C\C=C2/CCC[C@]3(C)[C@@H]([C@H](C)/C=C/[C@@H](O)C4CC4)CC[C@@H]23)C[C@@H](O)C[C@@H]1O,100 ± 1.4%
11,COc1cc(C)nc(-n2nc(C)cc2OC)n1,104 ± 1.9%
12,CN1[C@@H]2CC[C@H]1C[C@@H](OC(=O)c1c[nH]c3ccccc13)C2,105.3 ± 0.81%
13,CC(=O)SCC(Cc1ccccc1)C(=O)NCC(=O)OCc1ccccc1 (centres undefined),103 ± 2%
14,CC(=O)NC[C@H]1CN(c2ccc(N3CCOCC3)c(F)c2)C(=O)O1,103 ± 1.8%
15,CCC(C)(C)N=C(NC#N)Nc1cccnc1,107 ± 1.1%
16,COCCOC(=O)C1=C(C)NC(C)=C(C(=O)OC(C)C)C1c1cccc([N+](=O)[O-])c1 (centres undefined),103 ± 1.5%
17,COc1cc(N)c(Cl)cc1C(=O)NC1CCN(CCCOc2ccc(F)cc2)CC1OC (centres undefined) [Cisapride],103.5 ± 0.4%
18,O=C(c1ccc(F)cc1)C1CCN(CCn2c(=S)[nH]c3ccccc3c2=O)CC1 [Altanserin],99.9 ± 2.9%
19,C[C@]12CCC(=O)C=C1CC[C@@H]1[C@@H]2CC[C@@]2(C)[C@H]1CC[C@]2(O)C(=O)CO,103.8 ± 0.18%
